High-throughput results (PubChem BioAssay)
FMDV inh: foot and mouth disease virus antiviral activity | FMDV antiviral cell-based qHTS | 410,000 compounds, 1.2% hits | Potency, µM (series often up to 57.9 µM), for the others: at the highest dose activity change, negative = inhibition, usual class: inhibitors | AID 1159524; calls by dose curve; tested in HEK293T cells; note: read-out not given here; potency is the fitted concentration of half-maximal effect; % is set by controls: 0 for no effect and ±100 for the full control effect; nearly all actives have a fitted effect of over 45% in size
HCV inh: blocks hepatitis C virus; Huh7.5.1 HCVcc-Cre infection, luciferase reporter, 44 h; Potency, µM (titrated, usually from 41.8 µM), for inactives: at the top dose activity change, negative = inhibition, most hits filed as inhibitors; 340,000 compounds, 3.4% hits; AID 651820; active = well fitted inhibition curve with a large enough effect; inconclusive = small, poorly fitted or top-dose-only effect, or another doubt; inactive = no such curve, though single readings can be large or run the other way; note: potency is the fitted concentration of half-maximal effect; % is set by controls: 0 for no effect and ±100 for the full control effect
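Luciferase read-out (15 sec integration) after a 15 min room-temperature substrate step quantifies HCVcc-Cre infection. Cells, 1,000 per well, had compound added 4 h post-plating, then virus at ~0.5 moi, and were cultured 44 h.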
Shiga toxin inh: Shiga toxin inhibition. Vero cells, Shiga toxin protein synthesis inhibition reporter. inhibition, % at 38.7 µM. 290,000 compounds, 9.2% hits. AID 2315; in the data active = inhibition mostly above about 28%, no sharp cut-off; inactive = mostly below about 43%; note: 0% is about no effect
Cycloheximide cs: counter-screen for Shiga toxin inhibitors: cycloheximide protein synthesis inhibition | max response, % | cell reporter, cycloheximide protein synthesis inhibition counterscreen | 300,000 compounds, 12% hits; in the data active = max response mostly above about 13%, no sharp cut-off; inactive = mostly below about 14%; note: read at 38.3 µM for the half of the compounds with a filed dose; 0% is about no effect
MARV entry inh: blocks Marburg virus binding to or entry into cells; Marburg virus pseudotyped entry inhibition, cell reporter; Potency, µM (top dose mostly 37.8 µM), without a hit: at the top dose activity change, negative = inhibition, most hits filed as inhibitors; 300,000 compounds, 1.8% hits; AID 540276; calls by dose curve; tested in HEK293 cells; note: potency is the fitted concentration of half-maximal effect; % is set by controls: 0 for no effect and ±100 for the full control effect
LASV entry inh: Lassa virus entry inhibition; Potency, µM (top dose mostly 37.9 µM), for the others: at the top dose activity change, negative = inhibition, hits mostly inhibitors; AID 540256; Lassa virus pseudotype entry inhibition, cell reporter; 300,000 compounds, 1.2% hits; calls by dose curve; tested in HEK293 cells; note: potency is the fitted concentration of half-maximal effect; % is set by controls: 0 for no effect and ±100 for the full control effect; nearly all actives have a fitted effect of over 50% in size
Active calls of the source: *; ? = inconclusive; / = no result shown; + = active, no number; ! = a repeat was not active; [ ] = dose if it differs, or a comment. This is a sample that favours compounds with a hit; in the whole collection about 13% have one here.

SMILES | FMDV inh | HCV inh | Shiga toxin inh | Cycloheximide cs | MARV entry inh | LASV entry inh
O=C(O)CSCc1nc2ccccc2[nH]1 | 1% | 24% | -14 | -3 | / | /
COc1ccc(/C=N/NC(=O)c2ccc(OC)c(OC)c2)cc1COc1c(F)c(F)c(F)c(F)c1F | -5% | 3.5µM* | 20 | 16 | 1%[46.1 µM] | 1%[46.1 µM]
COc1ccc(Nc2nnc(SCC(=O)/C=C3/N(C)c4ccccc4C3(C)C)s2)cc1 | 20µM* | ? | 8 | -3 | ? | 14µM*
Cc1cc(/C=C2\SC(=S)NC2=O)cc(C)c1O | 30% | 7% | 37 | 15* | / | /
O=C(CSc1ccc(-c2ccco2)nn1)c1ccc(F)cc1 | 13% | ? | + | 29* | 2% | 11%
CCOC(=O)c1ccc(NC(=O)C(Cc2ccccc2)N2Cc3ccccc3C2=O)cc1 (centres undefined) | 4% | / | / | / | / | 12%[46.1 µM]
COc1ccc(NC(=O)C/C(C)=N/NC(=O)c2cnccn2)cc1 | 6% | 10% | 99* | 28* | ? | -4%[46.1 µM]
O=C(c1ccco1)N1CCN(C(=O)c2cc(-c3ccncc3)nc3ccc(Br)cc23)CC1 | -29% | ? | / | / | ? | -14%
COc1ccccc1NC(=O)c1oc2ccc(C)cc2c1C | 20% | -18% | 101 | 34* | 0% | 4%
CCN1C(C(=O)c2ccccc2)=C(OC(=O)c2ccc(OC)cc2)c2ccccc2S1(=O)=O | -6% | / | / | / | 2%[46.1 µM] | -20%[46.1 µM]
COc1ccc2[nH]c(CN3CCN(CCC(C)C)C(CCO)C3)c(C)c2c1 (centres undefined) | -2% | 0% | -11 | 2 | / | /
CC1(C)Cc2nc3sc4c(SCC(=O)O)ncnc4c3cc2CO1 | ? | -11% | -7 | 2 | / | /
CCC(Oc1ccc2c(=O)c(-c3ccccc3OC)coc2c1)C(=O)OCc1ccccc1 (centres undefined) | 20µM* | ? | 10 | -2 | ? | -5%
Cc1ccc(NC(=O)[C@@H]2CCCN2S(=O)(=O)c2ccccc2F)cc1 | 13% | -1% | -3 | -3 | -21%[46.1 µM] | 1%
CC1=C(N2CC2)C(=O)C(CO)=C(N2CC2)C1=O | 0% | ? | / | / | ? | 0.11µM*
CC(=O)C1=C(S(=O)(=O)c2ccc(C)cc2)CS(=O)(=O)C1 | ? | -9% | 29 | 20* | -3%[46.1 µM] | -10%[46.1 µM]
CS(=O)(=O)Nc1cccc(-c2cc(NCc3cccs3)ncn2)c1 | 8% | / | / | / | / | /
Cc1ccc2nc(NC(=O)C3CCCN(S(=O)(=O)c4cnc[nH]4)C3)sc2c1 (centres undefined) | 23% | ? | + | 43* | 13% | -23%
COCCCNC(=S)N1CCN(c2nc(-c3ccc(F)cc3)cs2)CC1 | ? | 10µM* | / | 9 | / | /
CCOC(=O)c1sc(NC(=S)NC(=O)c2cccc(OC)c2)nc1C | 11% | -27% | 5 | 10 | -3% | -2%
Cn1c(=NC(=O)CN2C(=O)C3CC=CCC3C2=O)sc2ccccc21 (centres undefined) | 18% | 3% | 24 | 25 | 18% | 16%
COc1ccc(NS(=O)(=O)c2ccc(N3CCCCC3)c(N)c2)cc1 | -8% | 2.8µM* | / | / | / | /
C/C(=N\NC(=O)C(O)c1ccccc1)c1ccc(Cl)cc1 (centres undefined) | 15% | -17% | 16 | 7 | 18%[46.1 µM] | -14%[46.1 µM]
c1ccc2c(COn3nnc4ccccc43)cccc2c1 | 38% | / | 87* | 54* | 2% | 91%[14.3 µM]
CC(/C=C/c1ccccc1)=N/NC(=O)c1cnccn1 | 25% | -2% | 32* | 27* | 19%[46.1 µM] | 13%
SMILES | FMDV inh | HCV inh | Shiga toxin inh | Cycloheximide cs | MARV entry inh | LASV entry inh
CCC1=NN(C(=O)c2ccc(C)cc2)C(O)(c2ccc(Br)cc2)C1 (centres undefined) | 3% | 11% | 44* | 39* | -4% | 8%
O=C(c1cccc(Cl)c1)N1CCC2CC1c1cc(N3CCOCC3)ccc12 (centres undefined) | -13% | ? | / | / | / | /
Nc1c(C(=O)Nc2ccc3c(c2)OCCO3)nnn1CCc1ccccc1 | 46% | -15% | 56* | 20* | -2% | /
Cc1cc(C)nc(SCC(=O)c2ccc(F)c(C)c2)n1 | 16% | 2% | 22 | 11* | / | /
O=C(CNC(=O)c1cccs1)NCC(=O)OCc1ccccc1Cl | / | -3% | -6 | 4 | -1% | 22%
CCC(=O)N1CCc2cc(S(=O)(=O)CCC(=O)NC3CCCCC3)ccc21 | -6% | -19% | 16 | -3 | / | /
C=CCC1(CC=C)CCCN1C(=O)C1CCC(=O)N(CCc2ccc(OC)cc2)C1 (centres undefined) | 31% | ? | 78* | 53* | / | /
CC1=C(c2ccc(C(C)C)cc2)S(=O)(=O)NC1=NCc1ccccc1Br | 23% | / | / | / | ? | -2%[46.1 µM]
CCN(c1ccccc1)S(=O)(=O)c1ccc(C(=O)N2CCN(c3ccccc3)CC2)cc1 | -22% | ? | / | / | ? | 7.9µM*
O=C(Nc1ccc2c(c1)OCO2)c1ccc2nc[nH]c2c1 | 40% | -6% | 68* | 52* | ? | 6%
O=C1Cc2ccccc2Sc2c(OCCN3CCCCC3)cccc21 | -5% | ? | 11 | -1 | ? | ?
O=C(Nc1nc2ccccc2s1)c1ccc(Cl)s1 | 6% | -26% | 86* | 32* | / | /
COCCCNC(=O)c1sc2ncn(CC(=O)Nc3ccc(C)c(Cl)c3)c(=O)c2c1C | -13% | ? | 18 | -2 | -6%[46.1 µM] | -20%[46.1 µM]
COc1ccc(CCNC(=O)Cn2nnc(C(=O)Nc3ccc(Br)cc3)c2N)cc1OC | -7% | ? | 19 | 31* | 0%[46.1 µM] | -25%[46.1 µM]
CCCCn1c(/C=N/Nc2nc3ccccc3[nH]2)nc2ccccc21 | -19% | ? | 11 | 2 | ? | ?
CC(C)CNC(=O)CCCc1ccccc1 | 26% | 8% | 35* | 43* | 1% | ?
O=C(NCCN1CCOCC1)c1cc(-c2ccc(Br)cc2)on1 | 12% | / | 11 | 11 | 0% | -16%[14.3 µM]
CN(C)/C=C/C(=O)c1ccc(Oc2ccccc2)cc1 | 17% | 8% | 83* | 34* | ? | ?
COc1cc(/C=N/OCC(=O)NC2CCCCC2C)ccc1OCc1ccc(Cl)cc1 (centres undefined) | 7% | ? | 150* | 56* | ? | ?
COc1cc(/C=C(\C#N)c2nc3ccc(C)cc3[nH]2)cc([N+](=O)[O-])c1O | -1% | 9% | 56* | 30* | ? | 7%[46.1 µM]
CCCCc1ccc(NC(=S)N2CCN(c3ncccn3)CC2)cc1 | 6% | ? | -15 | 0 | -24%[46.1 µM] | ?
Fc1ccc(-c2csc(NC3=NCCC3)n2)cc1 | 24% | ? | 109* | 21* | 2%[46.1 µM] | -15%[46.1 µM]
O=C(/C=C/c1ccc(OCCCF)cc1)NCc1ccc(Cl)c(Cl)c1 | -22% | -11% | -6 | -2 | 4%[46.1 µM] | -3%
Cc1ccc2nc(COc3ccccc3NC(=O)c3ccccc3F)cc(=O)n2c1 | ? | / | / | / | / | -4%[46.1 µM]
O=C1C2C3CCCC3=C3CCCC3C2C(=O)N1c1cccc(Cl)c1 (centres undefined) | -25% | 9% | -8 | -4 | -23% | 15%
COc1ccc(C(=O)Nc2cc(OC)nc(OC)n2)cc1 | 7% | -15% | 53* | 19* | -24% | ?
COc1ccc(CC2(CO)CCN(S(=O)(=O)c3c(C)nn(C)c3C)CC2)cc1 | ? | 2% | -8 | -3 | -7%[46.1 µM] | 16%
